# Measured values reported in PubChem BioAssay (NCATS).
# Records with an inconclusive call do not appear. The source made the active and inactive calls. Unless noted, calls follow the shape of the full dose curve.
# Tests used:
# [1] = qHTS drug screen for cell cycle checkpoint inhibitors in PARPi-resistant BRCA-mutant ovarian cancer cell lines. (AID 1963452); settings: PEO1/OlaR viability, CellTiter-Glo luminescence, 96 h, stronger effect = lower value
# Method in brief: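 PEO1, PEO4 and PEO1/OlaR ovarian cancer cells, 600 per well, exposed 96 h at 37C to a dilution series. Viability read by CellTiter-Glo luminescence, normalized to DMSO and empty wells; activity summarized as Z-AUC.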
# [2] = molecular target: Nuclear receptor subfamily 1 group I member 2 (Homo sapiens) (UniProt O75469); experiment: Dual reporter qHTS for agonist of Pregnane X Receptor (hPXR) against the NCATS DSHEA and TCM libraries: Luminescence readout (AID 1920059; active = well fitted curve in the direction sought with a large enough effect; an effect the other way counts as inactive or inconclusive; also: potency is read from the fitted curve at half-maximal effect); settings: hPXR dual reporter cells, luciferase luminescence agonist; series mostly up to 40 µM
# Description: Assay Development and Screening Technology Laboratory (ADST)
# National Center for Advancing Translational Sciences (NCATS), Rockville, MD
# National Institute of Health (NIH), Bethesda, Maryland
# Dietary Supplements and Natural Products have minor oversight of their safety and efficacy. We assembled a collection of Dietary Supplements and Natural Products (DSNP) as well as Traditional Chinese Medicinal (TCM) Plant extracts, which were screened against an in vitro panel of assays, including a liver cytochrome p450 enzyme panel, CAR/PXR signaling pathways, and P-gp transporter assays, to assess their activity. This pipeline facilitated the interrogation of Natural Product-Drug Interaction (NaPDI) through prominent metabolizing pathways. In addition, we compared the activity profiles of the DSNP/TCM substances with those of an approved drug collection. Many of the approved drugs have well-annotated mechanisms of action (MOA) while the MOAs for most of the DSNP and TCM samples remain unknown. Based on the premise that compounds with similar activity profiles tend to share similar targets or MOA, we clustered the library activity profiles to identify overlap with the NCATS Pharmaceutical Collection to predict the MOAs of the DSNP/TCM substances. Overall, we highlight four significant bioactivity profiles (measured by p-values) as examples of this prediction. To assess broad cytotoxicity, we employed screening against a HepG2 cell line. In addition, transporter-mediated drug interactions are utilized in the characterization of DDIs using a P-glycoprotein (P-gp) assays. To profile potential P-gp activity, a differential cell viability was measured against two cell lines: a parental KB-3-1 human cervical adenocarcinoma cell line and the drug-resistant subline KB-8-5-11 that overexpresses P-gp.
# To this end, we profiled both collections for potential CAR and/or PXR activity, employing a previously published 1536-well qHTS assay.
# [1] […]
# 8; Read; Fluorescence; ViewLux plate reader. […]
# 11; Read; Luminescence; ViewLux plate reader. […]
# [3] = molecular target: Nuclear receptor subfamily 1 group I member 2 (Homo sapiens) (UniProt O75469); experiment: Dual reporter qHTS for antagonist of Pregnane X Receptor (hPXR) against the NCATS DSHEA and TCM libraries: Luminescence Readout (AID 1920060; active = well fitted curve in the direction sought with a large enough effect; an effect the other way counts as inactive or inconclusive;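 also: HepG2 cells carrying hPXR luciferase reporter stimulated with rifampicin at 2 µM; 0% is about no effect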); settings: hPXR dual reporter cells, luciferase luminescence, antagonist mode; series mostly up to 40 µM
# Method in brief: (§1)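 hPXR-Luc HepG2 cells exposed 24 h at 37 C to compounds with 2 uM rifampicin in antagonist mode; luciferase luminescence measured by ONE-Glo, with CellTiter-Fluor viability read beforehand.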
# [4] = Dual reporter qHTS for antagonist of Pregnane X Receptor (hPXR) against the NCATS DSHEA and TCM libraries: Fluorescence Readout (AID 1920061; active = well fitted curve in the direction sought with a large enough effect; an effect the other way counts as inactive or inconclusive; also: 0% is about no effect); settings: PXR dual reporter cells, antagonist mode; series mostly up to 40 µM
# Method in brief: as §1
# [5] = qHTS for identification of novel therapeutic agents for treatment of microphthalmiaassociated transcription factor (MiT) renal cell carcinoma (RCC) (AID 1963991); settings: CellTiter-Glo, 48 h, stronger effect = lower value
# Method in brief: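 Three TFE3-fusion RCC lines (UOK109, UOK124, UOK145), 500 cells/well in complete medium, were treated with MIPE 4.0 compounds for 48 hours at 37 C. Viability was by CellTiter-Glo luminescence, normalized to DMSO (100%) and empty wells (0%); curves fitted over 11 concentrations.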
# [6] = measured here: PEO1 parental Z-AUC
# [7] = TFE3-RCC UOK109 viability, measured here: UOK109 Z-AUC
# [8] = TFE3-RCC viability, measured here: UOK124 Z-AUC
# [9] = TFE3-RCC viability, measured here: UOK145 Z-AUC
# Chain of Nuclear receptor subfamily 1 group I member 2 (Homo sapiens) (O75469 whole entry, looked up): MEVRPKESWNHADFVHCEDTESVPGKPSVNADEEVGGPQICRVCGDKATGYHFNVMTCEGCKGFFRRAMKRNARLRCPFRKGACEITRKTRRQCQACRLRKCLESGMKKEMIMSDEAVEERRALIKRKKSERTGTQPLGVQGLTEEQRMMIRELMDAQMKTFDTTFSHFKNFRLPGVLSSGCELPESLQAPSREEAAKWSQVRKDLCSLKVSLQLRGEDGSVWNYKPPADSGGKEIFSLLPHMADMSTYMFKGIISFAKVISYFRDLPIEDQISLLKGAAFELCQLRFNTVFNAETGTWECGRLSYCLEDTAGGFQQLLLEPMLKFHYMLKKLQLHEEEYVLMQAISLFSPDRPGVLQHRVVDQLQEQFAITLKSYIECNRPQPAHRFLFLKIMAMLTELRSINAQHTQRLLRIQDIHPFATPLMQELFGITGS
structure (smiles),measurement,setting,value
N#Cc1ccc(NC(=O)Nc2ccccc2Br)c2n[nH]nc12,Z-AUC,[1],1.45 (inactive)
same,Z-AUC,[1]; [6],0.952
same,Z-AUC,[1]; measured here: PEO4 Z-AUC,1.04
COc1cc2c(cc1OC)CN(CCc1ccc(NC(=O)c3cc(OC)c(OC)cc3NC(=O)c3cnc4ccccc4c3)cc1)CC2,Z-AUC,[1],0.969 (inactive)
same,Z-AUC,[1]; [6],1.41
same,Z-AUC,[1]; measured here: PEO4 Z-AUC,1.02
CN[C@@H](C)C(=O)N[C@H]1CN(C(=O)CC(C)C)CC[C@H]2CC[C@@H](C(=O)NC(c3ccccc3)c3ccccc3)N2C1=O,Z-AUC,[1],0.77 (inactive)
same,Z-AUC,[1]; [6],0.371
same,Z-AUC,[1]; measured here: PEO4 Z-AUC,-0.22
CC(C)OC(=O)C(C)(C)Oc1ccc(C(=O)c2ccc(Cl)cc2)cc1,Z-AUC,[1],-0.547 (inactive)
same,Z-AUC,[1]; [6],-0.458
same,Z-AUC,[1]; measured here: PEO4 Z-AUC,0.0191
COc1ccc(C2CC(c3ccccc3)=NN2c2ccc(S(N)(=O)=O)cc2)cc1 (stereo unspecified),Z-AUC,[1],-0.424 (inactive)
same,Z-AUC,[1]; [6],-0.864
same,Z-AUC,[1]; measured here: PEO4 Z-AUC,-0.548
NC(=O)c1ccc2nc(-c3ccc(Oc4ccc(Cl)cc4)cc3)[nH]c2c1,Z-AUC,[1],-1.56 (inactive)
same,Z-AUC,[1]; [6],-1.26
same,Z-AUC,[1]; measured here: PEO4 Z-AUC,-1.18
Cc1c(NC(=O)c2ccc(C(C)(C)C)cc2)cccc1-c1cn(C)c(=O)c(Nc2ccc(C(=O)N3CCOCC3)cc2)n1,Z-AUC,[1],1.16 (inactive)
same,Z-AUC,[1]; [6],0.745
same,Z-AUC,[1]; measured here: PEO4 Z-AUC,0.879
c1cc(-c2sc(-c3ccncc3)c(-c3ccncc3)c2-c2ccncc2)ccn1,Z-AUC,[1],1.76 (inactive)
same,Z-AUC,[1]; [6],1.54
same,Z-AUC,[1]; measured here: PEO4 Z-AUC,1.03
CCOC(=O)C1=C(N)Oc2ccc(Br)cc2C1C(C#N)C(=O)OCC (stereo unspecified),Z-AUC,[1],1.64 (inactive)
same,Z-AUC,[1]; [6],1.22
same,Z-AUC,[1]; measured here: PEO4 Z-AUC,1.22
COC(=O)[C@@H]1[C@H]2C[C@H]3c4[nH]c5ccccc5c4CCN3C[C@@H]2CC[C@@H]1O,Z-AUC,[1],0.808 (inactive)
same,Z-AUC,[1]; [6],0.498
same,Z-AUC,[1]; measured here: PEO4 Z-AUC,0.659
NC(CO)(CO)CCc1ccc(Sc2cccc(OCc3ccccc3)c2)cc1Cl,Z-AUC,[1],0.362 (inactive)
same,Z-AUC,[1]; [6],-0.197
same,Z-AUC,[1]; measured here: PEO4 Z-AUC,-0.274
CS(=O)(=O)N(Cc1ccco1)CC(O)Cn1c2ccccc2c2ccccc21 (stereo unspecified),Z-AUC,[1],1.06 (inactive)
same,Z-AUC,[1]; [6],0.549
same,Z-AUC,[1]; measured here: PEO4 Z-AUC,0.481
CC1(C)Cc2c(sc(NC(=S)NC(=O)c3ccccc3)c2C(=O)O)CO1,Z-AUC,[1],-0.088 (inactive)
same,Z-AUC,[1]; [6],-0.241
same,Z-AUC,[1]; measured here: PEO4 Z-AUC,0.00999
Nc1ncnc2ccccc12,Z-AUC,[1],-0.0198 (inactive)
same,Z-AUC,[1]; [6],0.844
same,Z-AUC,[1]; measured here: PEO4 Z-AUC,0.705
COCCOc1nc(-c2ccc(Cl)c(Cl)c2)n(-c2ccc(NC(=O)CCl)cc2)n1,Z-AUC,[1],-0.18 (inactive)
same,Z-AUC,[1]; [6],0.0816
same,Z-AUC,[1]; measured here: PEO4 Z-AUC,-0.069
O=c1cc(-c2ccc(O)cc2)oc2cc(O)cc(O)c12,Potency,[2],31.6 µM (active)
same,outcome,[3],inactive
same,outcome,[4],inactive
same,Z-AUC,[1],0.475 (inactive)
same,Z-AUC,[1]; [6],0.649
same,Z-AUC,[1]; measured here: PEO4 Z-AUC,0.805
C=C1C(=O)[C@@]23C(CC[C@@H]1[C@H]2O)[C@@]12CO[C@]3(O)[C@@H](O)[C@@H]1C(C)(C)CC[C@@H]2O (stereo partly specified),Z-AUC,[1],-0.857 (inactive)
same,Z-AUC,[1]; [6],-1.05
same,Z-AUC,[1]; measured here: PEO4 Z-AUC,-1.08
COc1ccc2c(Oc3ccc(NC(=O)c4c(C)n(CC(C)(C)O)n(-c5ccccc5)c4=O)cc3F)ccnc2c1,Z-AUC,[1],-0.152 (inactive)
same,Z-AUC,[1]; [6],0.199
same,Z-AUC,[1]; measured here: PEO4 Z-AUC,0.0396
CCc1ccc(OCc2ccccc2C(=O)Nc2ccc3nc(C)cc(N)c3c2)cc1,Z-AUC,[1],-0.061 (inactive)
same,Z-AUC,[1]; [6],-0.206
same,Z-AUC,[1]; measured here: PEO4 Z-AUC,-0.159
O=c1cc(-c2cccc3c2Sc2ccccc2S3)oc(N2CCOCC2)c1,Z-AUC,[1],1.05 (inactive)
same,Z-AUC,[1]; [6],1.03
same,Z-AUC,[1]; measured here: PEO4 Z-AUC,0.875
O=c1c(-c2ccc(O)cc2)coc2cc(O[C@@H]3O[C@H](CO)[C@H](O)[C@H](O)[C@H]3O)ccc12,Potency,[2],inactive
same,outcome,[3],inactive
same,outcome,[4],inactive
same,z-score,[5]; [7],0.945
same,z-score,[5]; [8],2.11
same,z-score,[5]; [9],1.28
C[C@H](NC(=O)C(=O)Nc1ccccc1C(C)(C)C)C(=O)N[C@@H](CC(=O)O)C(=O)COc1c(F)c(F)cc(F)c1F,Z-AUC,[1],0.426 (inactive)
same,Z-AUC,[1]; [6],0.799
same,Z-AUC,[1]; measured here: PEO4 Z-AUC,1.06
CCS(=O)(=O)N1CC(CC#N)(n2cc(-c3ncnc4[nH]ccc34)cn2)C1,Z-AUC,[1],0.685 (inactive)
same,Z-AUC,[1]; [6],0.902
same,Z-AUC,[1]; measured here: PEO4 Z-AUC,0.44
N[C@H](CSC(c1ccccc1)(c1ccccc1)c1ccccc1)C(=O)O,Z-AUC,[1],0.731 (inactive)
same,Z-AUC,[1]; [6],0.902
same,Z-AUC,[1]; measured here: PEO4 Z-AUC,0.85
Cc1ccc(/C=N/NC(=O)c2ccccc2Oc2ccccc2)o1,Z-AUC,[1],0.785 (inactive)
same,Z-AUC,[1]; [6],0.523
same,Z-AUC,[1]; measured here: PEO4 Z-AUC,0.656
Cc1ccc(C(C)(O)c2nc3ccccc3s2)c(C)c1 (stereo unspecified),Z-AUC,[1],0.398 (inactive)
same,Z-AUC,[1]; [6],0.537
same,Z-AUC,[1]; measured here: PEO4 Z-AUC,0.368
CC[C@@]1(O)C[C@H](O[C@H]2C[C@H](N(C)C)[C@H](O[C@H]3C[C@H](O)[C@H](O[C@H]4CCC(=O)[C@H](C)O4)[C@H](C)O3)[C@H](C)O2)c2c(cc3c(c2O)C(=O)c2c(O)cccc2C3=O)[C@@H]1C(=O)OC,Z-AUC,[1],-0.814 (inactive)
same,Z-AUC,[1]; [6],-0.555
same,Z-AUC,[1]; measured here: PEO4 Z-AUC,-0.946
COc1cc2ncnc(-n3nc(-c4ccccn4)nc3N)c2cc1OC,Z-AUC,[1],-0.168 (inactive)
same,Z-AUC,[1]; [6],0.627
same,Z-AUC,[1]; measured here: PEO4 Z-AUC,0.697
Cc1ccc(F)c(NC(=O)Nc2ccc(-c3cccc4[nH]nc(N)c34)cc2)c1,Z-AUC,[1],1.25 (inactive)
same,Z-AUC,[1]; [6],1.09
same,Z-AUC,[1]; measured here: PEO4 Z-AUC,1.16
COc1ccc(-c2coc3cc(O)ccc3c2=O)cc1,outcome,[3],inactive
same,outcome,[4],inactive
same,z-score,[5]; [7],0.416
same,z-score,[5]; [8],0.783
same,z-score,[5]; [9],0.452
C[N+](C)(C)CC(=O)O,Z-AUC,[1],-0.734 (inactive)
same,Z-AUC,[1]; [6],0.456
same,Z-AUC,[1]; measured here: PEO4 Z-AUC,-0.678
